This is an account of results in PubChem BioAssay (NCI).

Structures are written as SMILES. About 83,000 compounds went through this panel and 20% of them were active in at least one assay; those are over-represented in the sample as a whole.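 Interpretation: 100, growth as untreated; towards 0, rising growth inhibition; 0, no net growth; 0 to -100, cell death. Compounds scoring below 10 were considered active.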 Values without a mark were called inactive. Calls of active or inactive are those of the source.

One assay concerns HCC-2998 colon. The assay is described as follows: NCI-60 one-dose screen, 48 h (100 = growth as untreated, 0 = no growth, -100 = all killed). The following applies: 10 µM unless noted.
For `COc1ccc(C(=NNS(=O)(=O)c2ccc(C)cc2)c2ccccc2)cc1OC`, the growth is 102%.

As for `CNC(=O)c1cc(Oc2ccc3c(c2)sc2nc(-c4ccc(N(C)C)cc4)cn23)ccn1`, the growth is 0.825% (active).

Consider `CN1CCN(Cc2ccc(/C=N/Nc3ccnc4cc(Cl)ccc34)cc2)CC1`, for which the growth was 67.8%.

Regarding `O=C1Nc2ccccc2/C1=N\c1nnc(-c2ccccc2)o1`, the growth is 111%.

For the molecule `COc1ccc2c(c1)C=CC1(O2)Oc2ccc(OC)cc2C=C1C` (centres undefined), the growth was 24.1%.

Consider `Cn1cc(-c2nn3cc(-c4ccncc4)nc3s2)c2cc(Br)ccc21`, for which the growth was 58.9%.

On to `C#Cc1nc(/C=C/CCCCCCC(=O)NO)cs1`, for which the growth was 108%.

Regarding `CC[C@]12CC(C(=O)OC)=C3Nc4ccccc4[C@@]34CCN(C14)[C@@H]1c3cc4c(cc3O[C@@H]1[C@H]2O)NC1=C(C(=O)OC)C[C@@]2(CC)C3N(CC[C@@]143)C[C@H]1O[C@H]12` (some centres undefined), the growth was -41.3% (active).

Regarding `O=C(CCCCCCN1CC(=O)N2[C@@H](C3CC3)c3[nH]c4ccccc4c3C[C@H]2C1=O)NO`, the growth was 108%.

Another assay relates to KM12 colon. The description is as above. The following applies: 10 µM unless noted.
For the molecule `Nc1cc(C(=O)N/N=C\c2ccc(OC(F)F)c(OC3CCCC3)c2)nn1CC(O)c1ccccc1` (centres undefined), the growth was 95.6%.

As to `Clc1ccc2[nH]cc(-c3nn4cc(-c5ccncc5)nc4s3)c2c1`, the growth was 47.7%.

As for `CN1CC[C@@H]2[C@@]3(C)CC[C@H](O)C(C)(C)[C@@H]3CC[C@@]2(C)[C@]2(C)CC[C@@]3(CO)CCC(C)(C)C[C@@H]3C12` (some centres undefined), the growth was 96.2%.

In the case of `Brc1cc(-c2cc(-c3ccc4c(c3)OCCO4)[nH]n2)cs1`, the growth was 27.7%.

As for `NS(=O)(=O)c1ccc(Nc2nc(Nc3ccccc3)nc(N3N=C(c4ccc(Cl)cc4)CC3c3ccc(Cl)cc3)n2)cc1` (centres undefined), the growth was 5.08% (active).

Take `O=C(N/N=C\c1ccc([N+](=O)[O-])cc1)c1ccc2nc(-c3ccc(Br)cc3)[nH]c2c1`: the growth was 11.7%.

With `O=C(/C=C/c1cccc(C(F)(F)F)c1)Nc1cccc(C(F)(F)F)c1`, the growth was 24.4%.

For the molecule `Brc1cccc(-c2cc(-c3ccc4c(c3)OC=CO4)[nH]n2)c1`, the growth was 38.1%.

On to `CCc1cc2c(cc1Cl)nc1c(=O)[nH]c(=O)nc-1n2CCOCC(C)C`, for which the growth was 74.3%.

Turning to `CCCCSC1=C(Cl)CN(c2ccccc2)C1=O`, the growth was 93.7%.

Turning to `Brc1ccc(-c2cc(-c3ccc4c(c3)OC=CO4)n[nH]2)s1`, the growth is 58.6%.

Turning to `O=c1c2cc(-c3ccc(F)cc3F)ccc2n(Nc2ccccc2)c(=O)n1-c1cccc(C(F)(F)F)c1`, the growth is 11.4%.

With `CN1CCN(CCCCCC(=O)Nc2nc(-c3cccc(NS(=O)(=O)c4cccc5c(N(C)C)cccc45)c3)cs2)CC1`, the growth was 79.6%.

For the molecule `CCCCc1nc2c(N)nc3ccccc3c2n1Cc1cccc(CN)c1`, the growth is 49.9%.

`CCCCCCCCCCCC(=O)NC(C)(C)C(=O)N1CCCC1C(=O)NC(C)(C)C(=O)NC(C)(C)C(=O)N1CCCC1C(=O)NC(C)(C)C(=O)NC(C)(C)C(=O)N1CCCC1C(=O)NC(C)C(=O)NCCC(=O)NC(C)C(=O)NC(C)(C)C(=O)NC(C)(C)C(=O)NC(C)(C)C(=O)NCCC(=O)NC(C)(C)C(=O)NC(C)(C)C(=O)NC(C)(C)C(=O)NC(C)C(=O)NCCC(=O)O` (centres undefined): the growth is -98.5% (active).

Turning to `NS(=O)(=O)c1ccc(Nc2nc(N/N=C/c3ccc4c(c3)OCO4)nc(Nc3ccccc3)n2)cc1`, the growth was 70.4%.

Regarding `O=[N+]([O-])c1ccc(NC(=S)NNC(=S)Nc2ccc(Br)cc2)cc1`, the growth is 55.4%.

With `Cc1cc(=O)[nH]c(O)c1C#N`, the growth was 102%.

For `Cc1ccc(OCc2occc2C(=O)N2CCOCC2)cc1`, the growth was 107%.

Consider `O=C1C(SCc2ccccc2)=C(Cl)CN1c1ccccc1`, for which the growth was 98.3%.

For the molecule `COc1ccc(C2C(C#N)=C(/N=C/c3ccc(Cl)cc3)Oc3c2sc2c(C)cccc32)cc1` (centres undefined), the growth was 23.1%.

Regarding `CN(C)CCNc1ccc2ncc(C#Cc3cncc(C(=O)Nc4ccc(CN5CCN(C)CC5)c(C(F)(F)F)c4)c3)n2n1`, the growth was -8.42% (active).

Take `CN1CCC[C@]2(C)[C@H]3CC[C@@H]4[C@@H]5[C@H]6OC[C@@]5(CCC6(C)C)CC[C@@]4(C)[C@]3(C)CC[C@H]2C1(C)C`: the growth is 79.1%.

`COc1ccccc1/C=C/C(=O)c1nnn(-c2ccc(F)cc2)c1C`: the growth was 32.6%.

With `CC(C)[C@H]1c2[nH]c3ccccc3c2C[C@H]2C(=O)N(CCCCCCC(=O)NO)CC(=O)N12`, the growth is 88.8%.

As for `COC(=O)CCCNCCCn1ccc2cc(NCc3cccc(-c4ccccc4)c3C)ccc21`, the growth was 85.9%.

On to `C=C(C=O)[C@@H]1CC[C@]2(C(=O)O)CC[C@]3(C)C(CC[C@@H]4[C@@](C)(CCC#N)[C@H](C(=C)C=O)CC[C@]43C)[C@@H]12` (some centres undefined), for which the growth was 92%.

As for `CC1(C)CC[C@]23CC[C@]4(C)[C@H](CC[C@@H]5[C@@]6(C)CC[C@H](NCO)C(C)(C)[C@@H]6CC[C@]54C)[C@H]2[C@H]1OC3`, the growth is -0.242% (active).

`O=C1/C(=C/C=C/c2ccco2)SC(=S)N1Cc1ccccc1`: the growth is 78.6%.

As for `COc1ccc(/C=N/NC(=O)c2c(N)nn(C)c2Nc2ccccc2)cc1Oc1ccccc1`, the growth was 92.7%.

`Cc1[nH]c(C(=O)Nc2ccc(S(=O)(=O)N3CCCCC3)cc2OCCOCCOCCOCCOCCOCCOCCOCCOCCOc2cc(S(=O)(=O)N3CCCCC3)ccc2NC(=O)c2[nH]c(C)c3c2CCCCC3=O)c2c1C(=O)CCCC2`: the growth is 29.1%.

For `COc1ccc(C(=NNS(=O)(=O)c2ccc(C)cc2)c2ccccc2)cc1OC`, the growth is 105%.

Consider `CNC(=O)c1cc(Oc2ccc3c(c2)sc2nc(-c4ccc(N(C)C)cc4)cn23)ccn1`, for which the growth is 23.2%.

Turning to `CN1CCN(Cc2ccc(/C=N/Nc3ccnc4cc(Cl)ccc34)cc2)CC1`, the growth was 74.8%.

Regarding `O=C1Nc2ccccc2/C1=N\c1nnc(-c2ccccc2)o1`, the growth was 96.7%.

Consider `COc1ccc2c(c1)C=CC1(O2)Oc2ccc(OC)cc2C=C1C` (centres undefined), for which the growth was 27.9%.

Consider `Cn1cc(-c2nn3cc(-c4ccncc4)nc3s2)c2cc(Br)ccc21`, for which the growth is 65.8%.

As to `C#Cc1nc(/C=C/CCCCCCC(=O)NO)cs1`, the growth was 74.7%.

For the molecule `CC[C@]12CC(C(=O)OC)=C3Nc4ccccc4[C@@]34CCN(C14)[C@@H]1c3cc4c(cc3O[C@@H]1[C@H]2O)NC1=C(C(=O)OC)C[C@@]2(CC)C3N(CC[C@@]143)C[C@H]1O[C@H]12` (some centres undefined), the growth is 13.4%.

In the case of `O=C(CCCCCCN1CC(=O)N2[C@@H](C3CC3)c3[nH]c4ccccc4c3C[C@H]2C1=O)NO`, the growth was 84.2%.
